The values that follow come from the supplement of paper PMC13380429.

In assay [1] the test system is Vero E6 infected with SARS-CoV-2. The assay can be described thus: morphology score (similarity to uninfected cells); higher = more like uninfected cells. Particulars: 24 h.
The test system is the same in assay [2]. The assay is described as follows: SARS-CoV-2 infection rate relative to infected DMSO; higher = more infection, active = 60 or less. As to conditions: 24 h.

Take `O=C(O)CCc1c[nH]c2ccccc12` (10 µM): the morphology score in assay [1] was 0.0821. Also, the SARS-CoV-2 infection rate in assay [2] was 104% (inactive).
For the molecule `CC[N+](C)(CC)CCC[n+]1c(-c2ccccc2)c2cc(N)ccc2c2ccc(N)cc21` [propidium-iodide] (10 µM), in assay [1], the morphology score is 0.271. In addition, the SARS-CoV-2 infection rate in assay [2] was 93.5% (inactive).
As for `C[C@H]1C[C@@H]2[C@H]([C@@H](O)C[C@@]3(C)[C@H]2CC[C@]3(O)C(=O)COC(=O)CCC(=O)O)[C@@]2(C)C=CC(=O)C=C12` [methylprednisolone-sodium-succinate] (10 µM), the morphology score in assay [1] was -0.0168. The SARS-CoV-2 infection rate in assay [2] is 102% (inactive).
For `Cc1cc(CCCOc2c(C)cc(-c3noc(C(F)(F)F)n3)cc2C)on1` [pleconaril] (10 µM) the same measures were -0.0431 and 108% (inactive).
In assay [1], `CCCC(C)C1(CC)C(=O)NC(=S)NC1=O` (stereo not drawn) [thiopental] (10 µM) displayed a morphology score of 0.132. Besides, the SARS-CoV-2 infection rate in assay [2] is 110% (inactive).
For `c1ccc(-c2oc3ncnc(NC[C@@H]4CCCO4)c3c2-c2ccccc2)cc1` (10 µM) the same measures were 0.0044 and 106% (inactive).
For `N[C@@H]1[C@H]2CN(c3nc4c(cc3F)c(=O)c(C(=O)O)cn4-c3ccc(F)cc3F)C[C@@H]12` [trovafloxacin] (10 µM) the same measures were 0.276 and 108% (inactive).
Turning to `CC(=O)NS(=O)(=O)c1ccc(N)cc1` [sulfacetamide] (10 µM), in assay [1], the morphology score is 0.147. Further, in assay [2], the SARS-CoV-2 infection rate is 100% (inactive).
`C=CCc1ccc(O)c(-c2ccc(O)c(CC=C)c2)c1` [honokiol] (10 µM): the morphology score in assay [1] turned out to be 0.432. Besides, the SARS-CoV-2 infection rate in assay [2] is 80.5% (inactive).
Take `CCCOC(C(=O)OC1CCN(C)CC1)(c1ccccc1)c1ccccc1` [propiverine] (10 µM): the morphology score in assay [1] came to 0.677. The SARS-CoV-2 infection rate in assay [2] was 41% (active).
For `CNC(=O)c1cc(Oc2ccc(NC(=O)Nc3ccc(Cl)c(C(F)(F)F)c3)cc2)ccn1` [sorafenib] (0.833333 µM) the same measures were -0.246 and 118% (inactive).
For `CNC(=O)Oc1ccccc1OC(C)C` [propoxur] (10 µM) the same measures were -0.276 and 118% (inactive).
In the case of `Cc1cc(-c2ccc(/N=N/c3ccc4c(S(=O)(=O)O)cc(S(=O)(=O)O)c(N)c4c3O)c(C)c2)ccc1/N=N/c1ccc2c(S(=O)(=O)O)cc(S(=O)(=O)O)c(N)c2c1O` [evans-blue] (0.833333 µM), the morphology score in assay [1] was -0.0473. Besides, the SARS-CoV-2 infection rate in assay [2] was 110% (inactive).
For `O=C(O)COc1cccc(CN(Cc2ccc(-n3cccn3)cc2)S(=O)(=O)c2cccnc2)c1` [taprenepag] (10 µM) the same measures were -0.0257 and 100% (inactive).
In turn, `CC(Oc1c(Cl)cccc1Cl)C1=NCCN1` (stereo not drawn) [lofexidine] (10 µM) yielded a morphology score in assay [1] of -0.13. Further, in assay [2], the SARS-CoV-2 infection rate was 102% (inactive).
`CCN1CCN(Cc2ccc(-c3cc4c(N[C@H](C)c5ccccc5)ncnc4[nH]3)cc2)CC1` (10 µM): in assay [1], the morphology score was -0.144. Besides, the SARS-CoV-2 infection rate in assay [2] was 124% (inactive).
For `OC[C@H]1O[C@@H](OCCc2ccc(O)cc2)[C@H](O)[C@@H](O)[C@@H]1O` [salidroside] (10 µM) the same measures were 0.0363 and 116% (inactive).
As to `O=C(O)[C@@H](S)[C@@H](S)C(=O)O` [dimercaptosuccinic-acid] (10 µM), in assay [1], the morphology score is 0.102. For the same molecule, the SARS-CoV-2 infection rate in assay [2] is 100% (inactive).
In assay [1], `C#Cc1cccc(Nc2ncnc3cc(OCCOC)c(OCCOC)cc23)c1` [erlotinib] (10 µM) displayed a morphology score of -0.159. Also, the SARS-CoV-2 infection rate in assay [2] was 116% (inactive).
For the molecule `C[C@@H]1C[C@H]2[C@@H]3C[C@H](F)C4=CC(=O)C=C[C@]4(C)[C@@]3(F)[C@@H](O)C[C@]2(C)[C@@]1(O)C(=O)CO` [flumethasone] (10 µM), the morphology score in assay [1] was -0.0494. In addition, in assay [2], the SARS-CoV-2 infection rate is 110% (inactive).
As to `CCCn1c(=O)c2[nH]cnc2n(-c2ccc(Cl)cc2)c1=O` [arofylline] (10 µM), the morphology score in assay [1] is 0.178. For the same molecule, the SARS-CoV-2 infection rate in assay [2] is 108% (inactive).
For `c1ccc(-c2n[nH]c3c2oc2ccccc23)cc1` (10 µM) the same measures were 0.0627 and 98.5% (inactive).
For `C[C@H](N)C(=O)O` [L-alanine] (10 µM) the same measures were -0.118 and 111% (inactive).
For `COC(=O)N[C@@H](C)CNc1nccc(-c2cn(C(C)C)nc2-c2cc(Cl)cc(NS(C)(=O)=O)c2F)n1` [Encorafenib (LGX818)] (0.833333 µM) the same measures were 0.0501 and 95% (inactive).
`O=C(Nc1ccccc1-c1cn2c(CN3CCNCC3)csc2n1)c1cnc2ccccc2n1` (0.833333 µM): the morphology score in assay [1] came out at 0.075. Besides, the SARS-CoV-2 infection rate in assay [2] was 114% (inactive).
As for `Cc1nc(-c2cccnc2)sc1C(=O)Nc1ccccc1-c1cn2c(CN3CCOCC3)csc2n1` (10 µM), the morphology score in assay [1] is 0.215. Moreover, the SARS-CoV-2 infection rate in assay [2] is 98% (inactive).
For `CN(C)CCCN1c2ccccc2Sc2ccc(Cl)cc21` [chlorpromazine] (0.833333 µM) the same measures were 0.071 and 98.5% (inactive).
On to `CC(C)=CCC[C@](C)(O[C@@H]1O[C@H](CO)[C@@H](O)[C@H](O)[C@H]1O)[C@H]1CC[C@]2(C)[C@@H]1[C@H](O)C[C@@H]1[C@@]3(C)CC[C@H](O[C@@H]4O[C@H](CO)[C@@H](O)[C@H](O)[C@H]4O[C@@H]4O[C@H](CO)[C@@H](O)[C@H](O)[C@H]4O)C(C)(C)[C@@H]3CC[C@]12C` [ginsenoside-RD] (10 µM), for which, in assay [1], the morphology score amounted to 0.0521. For the same molecule, the SARS-CoV-2 infection rate in assay [2] was 102% (inactive).
`COc1c(C)c(C(=O)c2ccc(N)c(C(=O)O)c2)n2ccccc12` (10 µM) came in with a morphology score in assay [1] of 0.0882. In assay [2], the SARS-CoV-2 infection rate is 105% (inactive).
